Experimental data taken from PubChem BioAssay AID1159580 (chemical genetic matrix, 2015).
Hit rate of the full screen: of about 5,500 compounds, about 2,000 (36%) were called active. Inconclusive results (about 18%) are left out. Some of the results follow. Unmarked numbers belong to inactive results. Rule as the data show it: active = normalized growth mostly below about 0.91 (no sharp cut-off); inconclusive = no clear call, values can overlap the other calls; inactive = mostly above about 0.92.

Experiment: chemical genetic growth profiling, strain panel (AID 1159580);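 also: tested at 20 µM; growth read once vehicle control cultures reached saturation at 30 °C; 1 = growth at the plate median or of vehicle wells; lower values mean less growth of the strain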
Details: growth OD
[1] = S. cerevisiae deletion strains, locus YDR150W, strain NUM1, stronger effect = lower value
[2] = S. cerevisiae deletion strains, locus YGR078C, strain PAC10, stronger effect = lower value
[3] = S. cerevisiae deletion strains, locus YGR229C, strain SMI1, stronger effect = lower value
[4] = S. cerevisiae deletion strains, locus YNL128W, strain TEP1, stronger effect = lower value
[5] = S. cerevisiae deletion strains, locus YPL241C, strain CIN2, stronger effect = lower value
[6] = S. cerevisiae deletion strains, locus YAL013W, strain DEP1, stronger effect = lower value
[7] = S. cerevisiae deletion strains, locus YBR229C, strain ROT2, stronger effect = lower value
[8] = S. cerevisiae deletion strains, locus YDL101C, strain DUN1, stronger effect = lower value
[9] = S. cerevisiae deletion strains, locus YEL061C, strain CIN8, stronger effect = lower value
[10] = S. cerevisiae deletion strains, locus YHR030C, strain SLT2, stronger effect = lower value
[11] = S. cerevisiae deletion strains, locus YHR087W, strain rtc3, stronger effect = lower value
[12] = S. cerevisiae deletion strains, locus YJR043C, strain POL32, stronger effect = lower value
[13] = S. cerevisiae deletion strains, locus YJR075W, strain HOC1, stronger effect = lower value
[14] = S. cerevisiae deletion strains, locus YLR039C, strain RIC1, stronger effect = lower value
[15] = S. cerevisiae deletion strains, locus YLR058C, strain SHM2 (second series), stronger effect = lower value
[16] = S. cerevisiae deletion strains, locus YLR085C, strain ARP6, stronger effect = lower value
[17] = S. cerevisiae deletion strains, locus YLR262C, strain YPT6, stronger effect = lower value
[18] = S. cerevisiae deletion strains, locus YML094W, strain GIM5, stronger effect = lower value
[19] = S. cerevisiae deletion strains, locus YMR219W, strain ESC1, stronger effect = lower value
[20] = S. cerevisiae deletion strains, locus YMR263W, strain SAP30, stronger effect = lower value
[21] = S. cerevisiae deletion strains, locus YNL153C, strain GIM3, stronger effect = lower value
[22] = S. cerevisiae deletion strains, locus YNL298W, strain CLA4 (second series), stronger effect = lower value
[23] = S. cerevisiae deletion strains, locus YNL322C, strain KRE1, stronger effect = lower value
[24] = S. cerevisiae deletion strains, locus YNR030W, strain Alg12, stronger effect = lower value
[25] = S. cerevisiae deletion strains, locus YPL055C, strain LGE1, stronger effect = lower value
[26] = S. cerevisiae deletion strains, locus YPR135W, strain CTF4, stronger effect = lower value

N[C@@H](Cc1c[nH]c2ccccc12)C(=O)O
normalized growth (S. cerevisiae deletion strains, locus YAL040C, strain CLN3, stronger effect = lower value): 1.02 | normalized growth (S. cerevisiae deletion strains, locus YCL061C, strain MRC1 (second series), stronger effect = lower value): 1 | normalized growth [1]: 1.01 | normalized growth (S. cerevisiae deletion strains, locus YDR363W, strain ESC2, stronger effect = lower value): 1.01 | normalized growth (S. cerevisiae deletion strains, locus YER002W, strain NOP16, stronger effect = lower value): 1.01 | normalized growth [2]: 1 | normalized growth [3]: 1.03 | normalized growth (S. cerevisiae deletion strains, locus YMR307W, strain GAS1, stronger effect = lower value): 0.991 | normalized growth [4]: 1 | normalized growth (S. cerevisiae deletion strains, locus YNL175C, strain NOP13, stronger effect = lower value): 0.997 | normalized growth (S. cerevisiae deletion strains, locus YNL197C, strain WHI3, stronger effect = lower value): 0.996 | normalized growth (S. cerevisiae deletion strains, locus YNL224C, strain SQS1, stronger effect = lower value): 1.01 | normalized growth (S. cerevisiae deletion strains, locus YOR083W, strain WHI5 (second series), stronger effect = lower value): 0.996 | normalized growth [5]: 1.01

CCCCCc1ccc(C(=O)O/N=C\c2c(Cl)cccc2Cl)cc1
normalized growth [6]: 0.966 | normalized growth [7]: 0.941 | normalized growth (S. cerevisiae deletion strains, locus YCL061C, strain MRC1, stronger effect = lower value): 0.933 | normalized growth [8]: 1.01 | normalized growth (S. cerevisiae deletion strains, locus YDL134C, strain PPH21, stronger effect = lower value): 0.936 | normalized growth [1]: 1.01 | normalized growth [9]: 0.902 (active) | normalized growth [2]: 0.959 | normalized growth [3]: 0.929 (active) | normalized growth [10]: 1.01 | normalized growth [11]: 0.939 | normalized growth [12]: 0.962 | normalized growth [13]: 0.982 | normalized growth [14]: 0.84 | normalized growth [15]: 0.943 | normalized growth [16]: 0.943 | normalized growth [17]: 0.82 | normalized growth [18]: 0.98 | normalized growth [19]: 0.95 | normalized growth [20]: 1.03 | normalized growth [4]: 0.962 | normalized growth [21]: 0.92 (active) | normalized growth [22]: 0.969 | normalized growth [23]: 0.947 | normalized growth [24]: 0.958 | normalized growth (S. cerevisiae deletion strains, locus YOL006C, strain TOP1, stronger effect = lower value): 0.796 | normalized growth [25]: 0.943 | normalized growth [5]: 0.963 | normalized growth [26]: 1.07 | normalized growth (S. cerevisiae strains, strain wild type, stronger effect = lower value): 0.919

O=[N+]([O-])c1cnc(Sc2n[nH]c(-c3cccs3)n2)s1
normalized growth [6]: 0.488 (active) | normalized growth [7]: 0.258 (active) | normalized growth [8]: 0.23 (active) | normalized growth [1]: 0.347 (active) | normalized growth [9]: 0.612 (active) | normalized growth [2]: 0.214 (active) | normalized growth [3]: 0.974 | normalized growth [10]: 0.312 (active) | normalized growth [11]: 0.377 (active) | normalized growth [12]: 0.602 (active) | normalized growth [13]: 0.224 (active) | normalized growth (S. cerevisiae deletion strains, locus YKL190W, strain CNB1, stronger effect = lower value): 0.715 (active) | normalized growth [14]: 0.426 (active) | normalized growth [15]: 0.404 (active) | normalized growth [16]: 0.152 (active) | normalized growth [17]: 0.596 (active) | normalized growth [18]: 0.573 (active) | normalized growth [19]: 0.35 (active) | normalized growth [20]: 0.194 (active) | normalized growth [4]: 0.876 (active) | normalized growth [21]: 0.215 (active) | normalized growth [22]: 0.352 (active) | normalized growth [23]: 0.927 (active) | normalized growth [24]: 0.508 (active) | normalized growth [25]: 0.126 (active) | normalized growth [5]: 0.36 (active) | normalized growth [26]: 0.319 (active)
